Measured values taken from PubChem BioAssay AID504727 (Broad Institute, 2011).
A number with no mark means an inactive call. Activity calls are given as the source filed them.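 The calls were made as follows: active = fitted half-maximal concentration AC50 at or below ten times the highest valid tested dose, with signal falling as DNA is displaced (actives reach about 34 µM in these data); inconclusive = flat fit at moderate signal loss, or poor fit quality; inactive = the rest, including signal rising instead of falling.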

Assay: acridine orange-DNA binding displacement – biochemical, fluorescence polarization, cherry-picked samples, set 2, artefact control for KSHV LANA DNA-binding inhibitor project, dose response (AID 504727);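 as to activity change, negative = DNA displacement: 0% = median of neutral control wells and -100% = mitoxantrone positive control wells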
Details: series mostly up to 35 µM; activity change, negative = DNA displacement: at the top concentration

| Compound | activity change, negative = DNA displacement | AC50 |
| --- | --- | --- |
| CCOC(=O)C1=C(O)/C(=C/c2cc(C)n(-c3ccccc3)c2C)N=C1C | 4.12% | – |
| O=S(=O)(O)c1cc(Cl)cc(N=Nc2ccc(O)cc2O)c1O | -2.84% | – |
| CCn1c(-c2ccc([N+](=O)[O-])cc2)n[nH]c1=S | -3.7% | – |
| CC1CCCN(C(=O)C(=O)c2cn(CC(=O)N3CCCCCC3)c3ccccc23)C1 (stereo not drawn) | 2.69% | – |
| Fc1ccc(-c2cc(C(F)(F)F)nc(-n3cc(Cl)cn3)n2)cc1 | 5.26% | – |
| COc1ccc(C(C)=O)cc1CN(C)C | 3.98% | – |
| O=[N+]([O-])c1cc(-n2cnnn2)ccc1N1CCC(Cc2ccccc2)CC1 | -4.6% | – |
| O=C(O)/C=C/c1ccccc1Oc1ccccc1 | 5.3% | – |
| O=C(O)c1ccccc1C1=Nc2ccc(O)cc2Oc2cc(O)ccc21 | – | 13.4 µM (active) |
| CNC(=S)Nc1cccc(C(=O)OC)c1 | -2.26% | – |
| O=C(CCNc1ccc(Cc2ccncc2)cc1)c1cccc([N+](=O)[O-])c1 | -1.92% | – |
| O=C(O)CCCCCn1c(SCC(=O)c2ccc(O)c(O)c2)nc2ccsc2c1=O | – | 23.8 µM (active) |
| CS(=O)(=O)Nc1nc2n(n1)C(c1ccccc1)C=C(c1ccc(Br)cc1)N2 (stereo not drawn) | – | 18 µM (active) |
| CCOc1ccccc1N1CCN(C(=O)c2ccc3nc(N)sc3c2)CC1 | 5.07% | – |
| CCCCn1c(=O)[nH]c2nc3cc(N)ccc3nc2c1=O | – | 3.75 µM (active) |
| Cn1c(=O)c2c(nc(N/N=C/c3ccc(OC(=O)c4ccco4)cc3)n2Cc2ccc(F)cc2)n(C)c1=O | 24.9% | – |
| COc1ccc(/C=C/c2cc(C(F)(F)F)[nH]c(=O)n2)cc1OC | -1.76% | – |
| CCn1nc(-c2ccccc2)c2nc3ccccc3nc21 | – | 24.2 µM (active) |
